In PubChem BioAssay (NCI) one finds growth data, which are given here for eight compounds.

Structures are written as SMILES. Compounds without any hit were thinned out: in the full panel of roughly 83,000, 20% have a hit.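 Single-concentration screen, 48 h exposure, 96-well plates. Endpoint: percent growth. Below 10 = active.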 Values without a mark were called inactive. Calls of active or inactive are those of the source.

Common to all, as to assay: NCI-60 one-dose screen, 48 h (100 = growth as untreated, 0 = no growth, -100 = all killed)
Details in all cases: 10 µM unless noted

Experiment [1] relates to SR leukemia.
Experiment [2] concerns RPMI-8226 leukemia.
Experiment [3] deals with OVCAR-8 ovarian.
Experiment [4] relates to OVCAR-5 ovarian.
Experiment [5] relates to OVCAR-4 ovarian.
Experiment [6] has as its system SK-OV-3 ovarian.
Experiment [7] concerns IGROV1 ovarian.
Experiment [8] has as its system OVCAR-3 ovarian.
In experiment [9] the test system is HS 578T breast.
The test system of experiment [10] is NCI/ADR-RES ovarian.
The test system of experiment [11] is T-47D breast.
The subject of experiment [12] is BT-549 breast.
Experiment [13] relates to MDA-MB-435 melanoma.
Experiment [14] has as its system SW-620 colon.
The test system of experiment [15] is MCF7 breast.
Experiment [16] concerns HCT-116 colon.
The test system of experiment [17] is HCC-2998 colon.
For experiment [18], the system named is KM12 colon.
The subject of experiment [19] is MDA-MB-468 breast.

Take `Nc1nnc(-c2c[nH]c3ncc(Br)cc23)c(-c2c[nH]c3ccc(F)cc23)n1`: the growth in experiment [1] was 13.6%; in experiment [2] it was 33.7%; in experiment [3], 39%; in [4], 48.6%; in experiment [5] it was 59.6%; in experiment [6], 80.5%. The growth in [7] was 37.4%; in [8] it was 33.2%; in experiment [9], 28%; in experiment [10] it was 70.7%; in experiment [11], 38.2%; in experiment [12], 54.4%. Besides, the growth was 26% in experiment [13]; 20.9% in experiment [14]; 18.6% in experiment [15]; 26% in experiment [16]; 45.9% in experiment [17]; 30.5% in [18]. Moreover, the growth in [19] was 13.1%.

On to `COc1cc2oc(-c3cccc(C(=O)Nc4cccc([N+](=O)[O-])c4)c3)cc(=O)c2c(OC)c1OC`, for which the growth in experiment [1] is 55%; in experiment [2] it was 68.9%; in experiment [3], 5.89% (active); in experiment [4], 83.5%; in experiment [5] it was -6.32% (active); in experiment [6], -9.46% (active). Moreover, the growth in experiment [7] was 22.1%; in experiment [8], 26.7%; in experiment [9], -5.03% (active); in experiment [10] it was -18.2% (active); in experiment [11], 26.8%; in experiment [12] it was -15.9% (active). Further, the growth in [13] was 39.4%; in experiment [14], 83.1%; in [15], 25.1%; in experiment [16], 25.2%; in experiment [17], 32.6%; in [18] it was 47.9%. The growth in experiment [19] was 33%.

`N/C(=N\c1nc2ccccc2s1)NC(=O)Nc1c(Cl)cccc1Cl`: the growth in [1] was 17.2%; in [2], 17.2%; in experiment [3] it was 49.5%; in experiment [4] it was 49.3%; in [5], 56.7%; in experiment [6], 65.2%. Also, the growth in [7] is 49.4%; in experiment [8], 28.2%; in experiment [9] it was 34.4%; in [10], 7.17% (active); in [11] it was 18%; in [12], 37.3%. The growth in [13] is -17.9% (active); in [14], 25.6%; in [15], 15.6%; in [16], 22.7%; in experiment [17], 68.6%; in [18], 21.4%. In [19], the growth was -4.05% (active).

As to `COc1ccc2[nH]c(O)c(N=NC(=O)Cn3c(-c4ccccc4)nc4cc(C)ccc43)c2c1`, the growth in experiment [1] is 1.82% (active); in experiment [2] it was 10.7%; in [3], 1.93% (active); in experiment [4] it was 62.8%; in experiment [5], 45.3%; in [6] it was 89.9%. Besides, the growth is 51.9% in experiment [7]; 37.3% in experiment [8]; 25.6% in experiment [9]; -5.85% (active) in [10]; 30.3% in experiment [11]; -61.7% (active) in experiment [12]. The growth in experiment [13] is 43.7%; in experiment [14], 47.2%; in experiment [15] it was 33%; in experiment [16], -72.7% (active); in experiment [17], 18.9%; in experiment [18], 47.3%. Further, the growth in experiment [19] is 34.4%.

Consider `CCN(CC)CCOc1ccc(Nc2ncc3cc(-c4ccc(O)c(C#N)c4)c(=O)n(C)c3n2)cc1`, for which the growth in experiment [1] was -8.11% (active); in experiment [2], 65%; in experiment [3], 92.8%; in [4], 88.2%; in experiment [5], 89.3%; in experiment [6] it was 64.7%. Further, the growth in experiment [7] is 46.9%; in experiment [8], 83.7%; in experiment [9] it was 76.5%; in experiment [10], 114%; in experiment [11] it was 36.5%; in [12], 112%. In addition, the growth in [13] is 29.9%; in experiment [14], 110%; in experiment [15] it was 16.8%; in [16] it was 32.9%; in experiment [17], 111%; in experiment [18], 72.4%. For the same compound, the growth in [19] was 63.5%.

Take `COc1ccc(C2=NN(c3ccccc3)C(c3ccc(OC)c(OCc4ccccc4)c3)C2)cc1OC` (configuration not stated): the growth in experiment [1] is 104%; in experiment [2], 107%; in [3], 96.3%; in experiment [4], 110%; in experiment [5], 89.8%; in experiment [6] it was 93.4%. Further, the growth in experiment [7] was 84.1%; in experiment [8], 106%; in [9], 97.7%; in experiment [10] it was 103%; in experiment [11], 84.4%; in experiment [12], 107%. The growth in experiment [13] was 97.2%; in experiment [14], 101%; in experiment [15] it was 84.9%; in [16], 74.8%; in [17], 107%; in experiment [18] it was 97.7%. Also, the growth in [19] was 101%.

`COc1ccc(C2(SCCNCc3cc(N(C)C)ccn3)c3ccccc3C=Cc3ccccc32)cc1`: the growth in experiment [1] was -28.5% (active); in experiment [2], -22.8% (active); in [3] it was 9.18% (active); in experiment [4], 9.62% (active); in experiment [5], 43.7%; in experiment [6], 36.5%. Moreover, the growth in [7] was 40.8%; in [8], 14.6%; in experiment [9], -3.79% (active); in experiment [10], -47.9% (active); in experiment [11], 32.4%; in [12], 6.65% (active). In addition, the growth in experiment [13] was -33% (active); in [14] it was 4.94% (active); in experiment [15], -5.08% (active); in [16], 3.35% (active); in experiment [17], -30.1% (active); in experiment [18] it was 13.9%. Besides, in experiment [19], the growth is -46.9% (active).

Turning to `CCCSc1nc(NCCc2c[nH]c3ccccc23)c(C#N)c(-c2ccccc2)n1`, the growth in experiment [1] is 8.87% (active); in [2], 44.5%; in [3], 82.1%; in experiment [4] it was 91.8%; in experiment [5], 82.1%; in experiment [6] it was 91%. Besides, the growth in [7] is 100%; in [8], 100%; in experiment [9], 66.8%; in [10] it was 69%; in [11], 16.1%; in [12], 89.3%. In addition, the growth in experiment [13] was 83.4%; in experiment [14], 56.9%; in experiment [15] it was 24.9%; in experiment [16] it was 32%; in experiment [17], 59.9%; in experiment [18], 42.1%. Also, the growth in experiment [19] was 53.8%.
